From PubChem BioAssay (NCI)
This is part of a sample that, as a whole, favours compounds with a hit. Of some 83,000 tested, about 20% had one in any assay.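 Compound tested at a single concentration for 48 hours in 96-well plates; a percent growth value below 10 was scored as active.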 A number with no mark means an inactive call. Calls of active or inactive are those of the source.

What was measured:
Experiment in all cases: NCI-60 one-dose screen, 48 h (100 = growth as untreated, 0 = no growth, -100 = all killed)
Conditions in all cases: 10 µM
[1] = tested on: HCT-15 colon
[2] = tested on: HT29 colon
[3] = tested on: SNB-75 CNS
[4] = tested on: SNB-19 CNS
[5] = tested on: U251 CNS
[6] = tested on: PC-3 prostate
[7] = tested on: SK-MEL-5 melanoma
[8] = tested on: UACC-62 melanoma
[9] = tested on: LOX IMVI melanoma
[10] = tested on: SK-MEL-28 melanoma
[11] = tested on: SK-MEL-2 melanoma
[12] = tested on: SN12C renal
[13] = tested on: UO-31 renal
[14] = tested on: TK-10 renal
[15] = tested on: ACHN renal
[16] = tested on: CAKI-1 renal
[17] = tested on: CCRF-CEM leukemia
[18] = tested on: MOLT-4 leukemia
[19] = tested on: A498 renal
[20] = tested on: EKVX NSCLC

| SMILES | growth [1] | growth [2] | growth [3] | growth [4] [%] | growth [5] | growth [6] [%] | growth [7] | growth [8] | growth [9] | growth [10] | growth [11] | growth [12] | growth [13] | growth [14] | growth [15] | growth [16] | growth [17] | growth [18] | growth [19] | growth [20] [%] |
| --- | --- | --- | --- | --- | --- | --- | --- | --- | --- | --- | --- | --- | --- | --- | --- | --- | --- | --- | --- | --- |
| Oc1cc(O)c(Br)cc1Br | 101% | 98.1% | 95.7% | 102 | 99.7% | 87.9 | 97.7% | 101% | 94% | 111% | 96.6% | 101% | 85.2% | 94.3% | 103% | 95.9% | 95.4% | 93.1% | – | – |
| Cc1cccc2c(Nc3ccc(NS(C)(=O)=O)cc3)c3ccc([N+](=O)[O-])cc3nc12 | 6.83% (active) | -10.3% (active) | 19.7% | 25.7 | 3.4% (active) | 18 | -19.4% (active) | 1.92% (active) | -43.5% (active) | -5.65% (active) | -19.1% (active) | 7.61% (active) | 10.5% | – | -11.4% (active) | 6.69% (active) | -9.83% (active) | -5.36% (active) | -11.2% (active) | – |
| COc1ccc(C(=O)/C=C/c2cc(-c3ccc4c(c3)OCO4)n[nH]2)cc1OC | 52.1% | 36.4% | 60.3% | 47.1 | 31.8% | 48.4 | 81.7% | 88.9% | 47.5% | 103% | 84.4% | 60.3% | 44.4% | 62.8% | 76.3% | 38.1% | – | -9.67% (active) | 41.9% | – |
| O/N=C1\CCC2CCCCC2C1 (stereo unspecified) | 99.6% | 99.2% | 71% | 98.5 | 107% | 97.1 | 102% | 106% | – | 108% | 101% | 113% | 95.5% | 101% | 97.3% | 96.2% | 103% | 98.6% | 103% | – |
| Cc1nc2sccn2c1-c1csc(Nc2cccc(Cl)c2C)n1 | 46.4% | 31% | 77.5% | 77.1 | 60.8% | 53.1 | 16.5% | 53.3% | 61.4% | 59.7% | 43.8% | 59.4% | 51.2% | – | 60.3% | 51.4% | 47.1% | 40.2% | – | – |
| CN(C)c1ccc2c(c1)OC(N)=C(C#N)C2c1ccc2c(c1)CCO2 (stereo unspecified) | 18% | 9% (active) | 40.8% | 31.4 | 21.7% | 24.1 | 10.3% | 34.8% | – | 57.6% | 32.1% | – | 38.2% | 79.1% | 37.4% | 37% | 28.7% | 34.5% | – | 35.9 |
| OC(CNC1CCCC1)Cn1c2ccccc2c2ccccc21 (stereo unspecified) | -37.6% (active) | -0.747% (active) | 51.5% | 33.8 | -34.5% (active) | 27 | -61.6% (active) | -50.9% (active) | – | -60% (active) | 48.9% | 50.7% | 12.3% | 29.2% | 15.1% | 31.8% | 4.28% (active) | -13.9% (active) | 58% | – |
| CCOC(=O)c1c(O)c2cc(-c3ccccc3)nc(OCC)c2c(=O)n1C | 82.7% | 107% | 95.6% | 91.5 | 97.3% | 14.3 | 86.7% | 99.9% | – | 84.8% | 87.9% | 98.7% | 79.6% | 123% | 98.3% | 97.3% | 56% | 107% | 90.3% | 96 |
| O=c1[nH]c(=O)n(C2C[C@@H](O)[C@@H](CO)O2)cc1F (stereo partly specified) | 39% | 27.2% | 20.3% | 41.6 | 34.2% | 44 | -69% (active) | 13.9% | – | 37.9% | 57.3% | – | – | 35.5% | – | 31.6% | 29.1% | 32.5% | 15.8% | 70.7 |
| COc1cc(Cn2c(-c3ccccc3)c(Cl)c3c2-c2oncc2CC3)cc(OC)c1 | 80.8% | 56.1% | 94.8% | 85.3 | 37.3% | 60.8 | 109% | 55.4% | – | 92.3% | 75.3% | 92% | -7.99% (active) | 104% | 69.2% | 47.3% | 9.93% (active) | 5.45% (active) | 26.5% | 90.6 |
| COc1ccc(-c2nnc(SCC(=O)c3ccccc3)o2)cc1 | 96.3% | 90.8% | 92.5% | 96.9 | 98.1% | 97.1 | 92.8% | 88.3% | – | 106% | 95.6% | – | 99.4% | 89.1% | 97.5% | 94.7% | 59.5% | 95.2% | 85.1% | 97.9 |
| FC(F)(F)c1ccc(-c2nc(-c3nc4cc(Cl)c(Cl)cc4[nH]3)c3ccccn23)cc1 | 82.6% | 55.9% | -16.1% (active) | 84.4 | 47.6% | 48.3 | 53.4% | 71.1% | 62.6% | 57.4% | 68.6% | 84.4% | – | 16.7% | 63.6% | 83.9% | 81.6% | 63.5% | – | – |
| Cc1ccc(/C(CS(=O)(=O)c2ccc(C)cc2)=N\O)cc1 | 95.2% | 99.7% | 87.8% | 88 | 90.4% | 94.3 | 98.9% | 87.3% | 102% | 103% | 104% | 89.3% | 93% | – | 91.7% | 92.4% | – | 102% | 92.2% | – |
| Oc1ccc(/C=N\Nc2ccccn2)c(O)c1 | 32.7% | 51.6% | 9.86% (active) | 29.4 | 26.5% | 61.3 | 39.4% | 7.44% (active) | – | 64.5% | 46.3% | 24.1% | -19.7% (active) | 61.6% | 7.03% (active) | -15.3% (active) | 8.18% (active) | 11.2% | – | 33 |
| CCC(CCNc1cc(OC)cc2cccnc12)CN1C(=O)c2ccccc2C1=O (stereo unspecified) | 93.1% | 105% | 84% | 103 | 102% | 89.2 | 105% | 97.5% | – | 117% | 108% | – | 94.7% | 119% | 102% | 92.8% | 99.3% | 108% | 117% | 95.5 |
| CCOC(=O)c1c(C)n(-c2ccc(Cl)cc2)c2ccc(OC(=O)/C=C/c3ccccc3)cc12 | 60.8% | 66.1% | 66.6% | 89.7 | 83.2% | 67.7 | 79.1% | 68.1% | 91.4% | 81.9% | 64.2% | 86.6% | – | 96% | 98.7% | 103% | 75.1% | 69.8% | 68.7% | – |
| COc1ccc(C2C=C(c3ccc(OC)c(OC)c3)N=C3SC=CN32)c(Br)c1 (stereo unspecified) | 41.9% | 33.7% | 85.5% | 73 | 43.7% | 48.9 | 63.6% | 68.9% | – | 89.8% | 104% | 75% | 67.9% | 106% | 76.6% | 71.5% | -2.4% (active) | 25.1% | 74% | – |
| COc1cc2c3c(cccc3c1)C(=O)N(CCN1CCCC1)C2=O | 20.1% | 0.567% (active) | 23.5% | 31.7 | 25.9% | 14.3 | -33.3% (active) | -34% (active) | -2.23% (active) | 19.1% | -8.39% (active) | 29.7% | – | -6.26% (active) | 7.6% (active) | 14.2% | 18.9% | 4.5% (active) | -22.1% (active) | – |
| CNC(=O)c1cc(Oc2ccc(NC(=O)Nc3ccc(Cl)c(OC4CCCCC4)c3)c(F)c2)ccn1 | 37.7% | 48.1% | 51.5% | 41.2 | 38.8% | 16.6 | 15.6% | 32.2% | – | 75.4% | 55.3% | – | 43.1% | 51.9% | 29.8% | 41.9% | 35.4% | 24.1% | 57.5% | 27.7 |
| COc1cc(C(c2c[nH]c3ccccc23)N2CCCC2)ccc1OCc1ccccc1 (stereo unspecified) | 77.1% | 78.5% | 41.3% | 87.5 | 86% | 55.1 | 75.6% | 60.9% | 68.9% | 98% | 81.6% | 74.9% | – | 76.6% | 73.2% | 53.3% | 16.2% | 26.1% | 71.6% | – |
| COc1ccc(C(C)=O)cc1N1C(=O)C2C(C1=O)C1(c3ccccc3)C(=O)C2(c2ccccc2)C(c2ccc(C)cc2)=C1c1ccc(C)cc1 (stereo unspecified) | 25.3% | 21.4% | 57.3% | 29.7 | 14.8% | 12.6 | -29.1% (active) | -70.9% (active) | 7.38% (active) | 37.6% | -0.955% (active) | 26.2% | – | 13.7% | 23.1% | 6.11% (active) | 8.66% (active) | 12.6% | 54.1% | – |
| COC1OC2COC(c3ccccc3)OC2C(=O)C1NC(=O)c1ccccc1 (stereo unspecified) | 101% | 105% | 83% | 94.9 | 109% | 85 | 108% | 93.7% | – | 109% | 94% | 96.7% | 72.5% | 108% | 98.9% | 88.9% | 97.7% | 110% | 116% | 79.5 |
| CCSc1nc2c([nH]1)c(=O)n(C)c(=S)n2C | 105% | 109% | 126% | 109 | 105% | 101 | 119% | 105% | – | 128% | 111% | 107% | – | 101% | 102% | 100% | 100% | 108% | 108% | 95.5 |
